Laboratory results published in PubChem BioAssay (EPA / NIEHS).
Inconclusive results are not listed. Calls of active or inactive are those of the source. How the source made its calls, unless noted: active means hit-call score of the fitted dose curve at least 0.9, where 1 is the maximum; inconclusive means response in the unintended direction; inactive means score below 0.9.

Tests used:
[1] = BSK_4H_Eotaxin3: BioMAP Diversity Plus: 4H Assay for Eotaxin 3 Biomarker Activity (AID 2283000; active means hit-call score of the fitted dose curve at least 0.9, where 1 is the maximum; inactive means score below 0.9;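 on outcome: CCL26 protein level quantified by ELISA in parallel with SRB cytotoxicity check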); settings: primary human endothelial cells (HUVEC); actives raise or lower the signal
Method in brief: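 HUVEC, 24 h post-dose, ELISA for Eotaxin-3/CCL26. Gain or loss of signal fitted bidirectionally vs DMSO baseline.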

[2] = target: human Peroxisome Proliferator-activated Receptor alpha (PPARa), PPARA (gene 5465) (UniProt Q07869); test: ATG_PPARa_TRANS: Attagene TRANS-FACTORIAL HepG2 Assay for human Peroxisome Proliferator-activated Receptor alpha (PPARa) (AID 2283001)
Method in brief: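 Gain-of-signal endpoint: reporter mRNA induction relative to DMSO, detected by fluorescent RT-PCR and capillary electrophoresis. HepG2 cells transiently carried GAL4-UAS-driven reporter units plus NR-Gal4 fusion; exposure lasted 24 h.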

[3] = read-out: Intercellular Adhesion Molecule 1 (ICAM1), ICAM1 (gene 3383); test: BSK_3C_ICAM1: BioMAP Diversity Plus: 3C Assay for Intercellular Adhesion Molecule 1 (ICAM1) Biomarker Activity (AID 2283003; active means hit-call score of the fitted dose curve at least 0.9, where 1 is the maximum; inactive means score below 0.9); settings: primary human endothelial cells (HUVEC); actives raise or lower the signal
Method in brief: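 ICAM-1 levels measured by ELISA after HUVEC cultures in the 3C system had been dosed for 24 h. Gain or loss of signal relative to DMSO was fitted in both directions.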

[4] = target: Peroxisome proliferator-activated receptor gamma (Homo sapiens) (UniProt P37231); test: ATG_PPARg_TRANS: Attagene TRANS-FACTORIAL HepG2 Assay for human Peroxisome Proliferator-activated Receptor-gamma (PPARg) (AID 2283007)
Method in brief: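 Endpoint reflects upward reporter mRNA change versus DMSO controls. Setup: transiently transfected HepG2, GAL4-UAS reporters driven by chimeric NR-Gal4, 24 h incubation, RT-PCR with capillary electrophoresis read-out.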

[5] = target: Nuclear receptor subfamily 1 group I member 2 (Homo sapiens) (UniProt O75469); test: ATG_PXR_TRANS: Attagene TRANS-FACTORIAL HepG2 Assay for human Pregnane X Receptor (PXR) (AID 2283008)
Method in brief: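 Read-out is fluorescence of labelled reporter cDNA fragments separated by capillary electrophoresis after RT-PCR and HpaI digestion. Source: HepG2 cells carrying PXR-GAL4/UAS reporter constructs, treated 24 h; activity fitted upward relative to DMSO.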

[6] = target: human Retinoic Acid Receptor beta (RARb), RARB (gene 5915) (UniProt P10826); test: ATG_RARb_TRANS: Attagene TRANS-FACTORIAL HepG2 Assay for human Retinoic Acid Receptor beta (AID 2283004)
Method in brief: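 HepG2 cells transiently transfected with multiplexed GAL4-UAS reporter units expressing chimeric NR–Gal4 fusions; 24 h compound exposure. Reporter mRNA quantified by RT-PCR, 6-FAM labelling, HpaI digestion and capillary electrophoresis; gain-of-signal fitted against DMSO baseline.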

[7] = target: Retinoic acid receptor alpha (Homo sapiens) (UniProt P10276); test: ATG_RARa_TRANS: Attagene TRANS-FACTORIAL HepG2 Assay for human Retinoic Acid Receptor alpha (RARa) (AID 2283005)
Method in brief: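 HepG2 cells transiently transfected with multiple reporter units expressing chimeric RARα-GAL4 fusion, with GAL4-UAS-driven reporters. After 24 h compound exposure, reporter mRNA induction quantified by RT-PCR and capillary electrophoresis with fluorescent labeling; gain-of-signal fitted relative to DMSO control.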

[8] = BSK_3C_Proliferation: Cell Proliferation Assessment in the BioMAP Diversity Plus: 3C Assay (AID 2283006; active means hit-call score of the fitted dose curve at least 0.9, where 1 is the maximum; inactive means score below 0.9); settings: primary human endothelial cells (HUVEC)
Method in brief: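 Read-out is total protein by SRB absorbance at 560 nm, taken as a proxy for relative cell number. Primary human umbilical vein endothelium cultured below confluence was dosed for 48 h, TCA-fixed and SRB-stained; curves were fitted bidirectionally versus DMSO.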

[9] = target: human Peroxisome Proliferator-activated Receptor delta (PPARd), PPARD (gene 5467) (UniProt Q03181); test: ATG_PPARd_TRANS: Attagene TRANS-FACTORIAL HepG2 Assay for human Peroxisome Proliferator-activated Receptor delta (PPARd) (AID 2283002)
Method in brief: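 Measured quantity: GAL4-UAS reporter transcript induction in HepG2 after 24 h chemical dosing, with NR-Gal4 chimeras supplied by transient transfection. Detection by RT-PCR and capillary electrophoresis; upward fit against DMSO.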

[10] = target: human Retinoic Acid Receptor gamma (RARg), RARG (gene 5916) (UniProt P13631); test: ATG_RARg_TRANS: Attagene TRANS-FACTORIAL HepG2 Assay for human Retinoic Acid Receptor gamma (RARg) (AID 2283009)
Method in brief: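 Transient transfection of HepG2 with multi-reporter constructs, then 24 h chemical treatment. Total RNA isolated, reverse-transcribed, PCR-amplified, fluorescently labelled and resolved by capillary electrophoresis; activity scored as mRNA induction versus DMSO.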

Nuclear receptor subfamily 1 group I member 2 (Homo sapiens), sequence (O75469 whole entry, looked up, the tested form may be a part): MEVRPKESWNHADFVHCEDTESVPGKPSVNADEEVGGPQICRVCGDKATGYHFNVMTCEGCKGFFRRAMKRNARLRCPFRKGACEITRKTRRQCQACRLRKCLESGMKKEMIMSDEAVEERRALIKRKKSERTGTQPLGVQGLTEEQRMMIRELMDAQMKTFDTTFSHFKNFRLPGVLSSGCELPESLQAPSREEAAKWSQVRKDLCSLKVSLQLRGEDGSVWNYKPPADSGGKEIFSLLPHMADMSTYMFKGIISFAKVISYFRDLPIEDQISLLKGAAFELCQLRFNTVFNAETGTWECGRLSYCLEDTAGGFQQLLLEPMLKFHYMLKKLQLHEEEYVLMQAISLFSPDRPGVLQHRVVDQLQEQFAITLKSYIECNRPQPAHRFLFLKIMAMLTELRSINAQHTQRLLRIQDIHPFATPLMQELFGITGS
Peroxisome proliferator-activated receptor gamma (Homo sapiens), sequence (P37231 whole entry, looked up, the tested form may be a part): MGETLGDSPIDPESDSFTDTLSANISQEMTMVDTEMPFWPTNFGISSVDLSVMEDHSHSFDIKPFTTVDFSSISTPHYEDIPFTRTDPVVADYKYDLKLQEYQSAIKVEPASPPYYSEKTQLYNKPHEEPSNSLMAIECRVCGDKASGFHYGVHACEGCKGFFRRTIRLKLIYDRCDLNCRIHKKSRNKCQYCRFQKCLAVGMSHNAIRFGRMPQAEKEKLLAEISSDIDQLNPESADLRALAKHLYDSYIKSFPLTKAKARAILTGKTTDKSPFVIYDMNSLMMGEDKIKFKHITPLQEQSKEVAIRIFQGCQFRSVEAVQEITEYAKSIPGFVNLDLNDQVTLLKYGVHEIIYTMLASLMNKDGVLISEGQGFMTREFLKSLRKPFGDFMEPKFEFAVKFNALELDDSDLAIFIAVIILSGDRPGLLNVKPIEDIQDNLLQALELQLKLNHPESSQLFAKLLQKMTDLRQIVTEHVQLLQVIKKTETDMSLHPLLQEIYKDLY
human Peroxisome Proliferator-activated Receptor alpha (PPARa), PPARA (gene 5465), sequence (Q07869 whole entry, looked up, the tested form may be a part): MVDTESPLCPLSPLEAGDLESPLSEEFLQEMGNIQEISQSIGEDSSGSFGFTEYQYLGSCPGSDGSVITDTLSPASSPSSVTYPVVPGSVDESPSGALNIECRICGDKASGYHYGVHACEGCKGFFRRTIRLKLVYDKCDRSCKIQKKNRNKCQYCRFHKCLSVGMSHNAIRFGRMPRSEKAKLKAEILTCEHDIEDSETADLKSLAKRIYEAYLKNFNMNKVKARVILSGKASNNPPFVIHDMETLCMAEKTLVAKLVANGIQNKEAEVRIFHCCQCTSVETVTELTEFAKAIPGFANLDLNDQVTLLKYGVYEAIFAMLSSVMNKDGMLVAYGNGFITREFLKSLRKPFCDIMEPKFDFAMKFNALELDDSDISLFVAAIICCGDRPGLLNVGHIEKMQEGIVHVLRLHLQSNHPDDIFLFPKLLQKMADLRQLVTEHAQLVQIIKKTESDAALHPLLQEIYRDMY
human Peroxisome Proliferator-activated Receptor delta (PPARd), PPARD (gene 5467), sequence (Q03181 whole entry, looked up, the tested form may be a part): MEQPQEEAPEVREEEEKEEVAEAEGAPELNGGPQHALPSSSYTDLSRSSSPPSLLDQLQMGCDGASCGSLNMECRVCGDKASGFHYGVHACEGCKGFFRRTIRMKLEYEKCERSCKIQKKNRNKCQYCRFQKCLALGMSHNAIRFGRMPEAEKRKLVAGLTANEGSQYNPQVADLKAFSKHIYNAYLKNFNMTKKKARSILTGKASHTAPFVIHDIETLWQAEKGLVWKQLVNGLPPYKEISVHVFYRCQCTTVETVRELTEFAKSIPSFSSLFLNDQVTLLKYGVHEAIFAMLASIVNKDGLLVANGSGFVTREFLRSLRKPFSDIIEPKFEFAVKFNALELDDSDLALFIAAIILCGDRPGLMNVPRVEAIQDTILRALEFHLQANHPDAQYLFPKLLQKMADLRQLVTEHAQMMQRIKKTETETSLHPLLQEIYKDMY
human Retinoic Acid Receptor beta (RARb), RARB (gene 5915), sequence (P10826 whole entry, looked up, the tested form may be a part): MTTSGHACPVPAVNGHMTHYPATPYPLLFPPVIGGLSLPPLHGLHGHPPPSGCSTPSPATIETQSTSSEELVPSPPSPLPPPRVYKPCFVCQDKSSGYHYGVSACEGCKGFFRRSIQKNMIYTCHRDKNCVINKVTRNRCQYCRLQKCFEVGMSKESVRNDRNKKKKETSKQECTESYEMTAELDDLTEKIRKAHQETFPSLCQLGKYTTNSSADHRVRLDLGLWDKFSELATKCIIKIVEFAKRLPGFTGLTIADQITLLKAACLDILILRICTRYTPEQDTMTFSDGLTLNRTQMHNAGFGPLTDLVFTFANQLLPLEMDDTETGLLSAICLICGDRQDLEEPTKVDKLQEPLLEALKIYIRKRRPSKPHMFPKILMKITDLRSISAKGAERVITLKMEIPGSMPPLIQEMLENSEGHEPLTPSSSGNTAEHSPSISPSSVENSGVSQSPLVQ
Retinoic acid receptor alpha (Homo sapiens), sequence (P10276 whole entry, looked up, the tested form may be a part): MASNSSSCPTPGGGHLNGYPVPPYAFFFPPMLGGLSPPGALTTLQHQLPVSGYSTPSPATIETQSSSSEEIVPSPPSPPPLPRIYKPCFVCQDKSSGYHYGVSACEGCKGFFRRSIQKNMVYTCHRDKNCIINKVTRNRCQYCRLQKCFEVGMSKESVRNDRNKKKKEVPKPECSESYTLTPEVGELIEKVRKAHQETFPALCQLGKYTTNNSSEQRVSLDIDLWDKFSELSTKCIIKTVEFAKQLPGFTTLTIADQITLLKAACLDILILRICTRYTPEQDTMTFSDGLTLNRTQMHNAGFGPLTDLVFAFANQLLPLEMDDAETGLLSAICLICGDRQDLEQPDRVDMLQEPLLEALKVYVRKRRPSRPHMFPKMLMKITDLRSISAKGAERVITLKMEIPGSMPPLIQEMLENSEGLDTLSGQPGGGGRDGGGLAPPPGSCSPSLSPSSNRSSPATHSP
human Retinoic Acid Receptor gamma (RARg), RARG (gene 5916), sequence (P13631 whole entry, looked up): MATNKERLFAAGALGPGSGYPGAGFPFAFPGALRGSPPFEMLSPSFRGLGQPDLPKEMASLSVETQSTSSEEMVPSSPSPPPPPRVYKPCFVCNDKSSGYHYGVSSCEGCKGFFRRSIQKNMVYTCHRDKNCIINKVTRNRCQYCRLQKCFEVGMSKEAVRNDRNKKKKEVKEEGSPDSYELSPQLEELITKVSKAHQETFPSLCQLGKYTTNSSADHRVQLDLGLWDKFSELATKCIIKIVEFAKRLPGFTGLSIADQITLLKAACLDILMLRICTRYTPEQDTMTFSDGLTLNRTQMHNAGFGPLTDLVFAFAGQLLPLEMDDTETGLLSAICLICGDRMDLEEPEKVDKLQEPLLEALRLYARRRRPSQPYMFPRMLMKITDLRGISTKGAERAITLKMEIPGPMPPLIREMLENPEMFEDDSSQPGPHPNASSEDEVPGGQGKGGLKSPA

## c1ccc(Sc2ccccc2)cc1
[1]
  AC50: 30.7 µM (active)
[2]
  outcome: inactive
[3]
  outcome: inactive
[4]
  outcome: inactive
[5]
  outcome: inactive

## CCCCN(CCO)CCO
[1]
  outcome: inactive
[2]
  outcome: inactive
[3]
  outcome: inactive
[4]
  outcome: inactive

## COC(=O)c1ccc(C(=O)OC)cc1
[1]
  outcome: inactive
[2]
  outcome: inactive
[3]
  outcome: inactive
[6]
  outcome: inactive
[7]
  outcome: inactive
[8]
  outcome: inactive
[5]
  outcome: inactive

## CC1=CC(C)C(C=O)C(C)C1 (centres undefined) (tested in a mixture with another compound)
[1]
  outcome: inactive
[2]
  outcome: inactive
[3]
  outcome: inactive
[4]
  outcome: inactive
[5]
  outcome: inactive

## CCCO[Si](OCCC)(OCCC)OCCC
[1]
  outcome: inactive
[9]
  outcome: inactive
[3]
  outcome: inactive
[4]
  outcome: inactive
[5]
  outcome: inactive

## c1ccc(OCCOc2ccccc2)cc1
[1]
  outcome: inactive
[9]
  outcome: inactive
[3]
  outcome: inactive
[5]
  outcome: inactive

## CC(=O)CCC=C(C)CCC=C(C)C
[1]
  AC50: 31.5 µM (active)
[2]
  outcome: inactive
[3]
  outcome: inactive
[4]
  AC50: 36.6 µM (active)
[5]
  AC50: 4.33 µM (active)

## N#CCCCC(C#N)CCC#N (centres undefined)
[2]
  outcome: inactive
[9]
  outcome: inactive
[6]
  outcome: inactive
[5]
  outcome: inactive
[10]
  outcome: inactive

## CCCC[N+](C)(CCCC)CCCC
[2]
  outcome: inactive

## CC(=O)c1cccnc1
[2]
  outcome: inactive

## CCC(=O)OCC=Cc1ccccc1
[1]
  outcome: inactive
[3]
  outcome: inactive
[4]
  outcome: inactive
[5]
  AC50: 16.7 µM (active)

## c1coc(CNc2ncnc3nc[nH]c23)c1
[2]
  outcome: inactive
[9]
  outcome: inactive

## O=c1cc[nH]cc1
[2]
  outcome: inactive
[9]
  outcome: inactive

## C=C(C)C(N)=O
[1]
  outcome: inactive
[3]
  outcome: inactive
[7]
  outcome: inactive

## O=S1(=O)CC=CC1
[2]
  outcome: inactive
[9]
  outcome: inactive

## CC1=CC[C@@H]2C[C@H]1C2(C)C
[2]
  outcome: inactive
[9]
  outcome: inactive

## OCC(F)(OC(F)(F)C(F)(OC(F)(F)C(F)(F)C(F)(F)F)C(F)(F)F)C(F)(F)F (centres undefined)
[1]
  outcome: inactive
[3]
  outcome: inactive
